PubChem BioAssay (NCI)
“And” between values parts separate entries of the source, which are not always exact repeats. Equal entries are not always repeated. Compounds without any hit were thinned out: in the full panel of roughly 83,000, 20% have a hit.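 Values shown are percent growth following 48 h exposure of cells in 96-well plates to a single concentration of compound; below 10 was considered active.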 The source holds several records for some structures; these can differ, active in one and inactive in another. The source made the active and inactive calls.

Each compound was assayed on HL-60(TB) leukemia (assay: NCI-60 one-dose screen, 48 h (100 = growth as untreated, 0 = no growth, -100 = all killed)). Conditions: 10 µM unless noted.

Row | Compound | growth
1 | O=C(O)c1ccc(S(=O)(=O)O)cc1 | 115% (inactive)
2 | COC(=O)[C@]12CC[C@@H](C)[C@H](C)[C@@H]1C1=CC[C@@H]3[C@@]4(C)CC(=O)[C@H](O)[C@@](C)(CO)[C@@H]4C(=O)C[C@@]3(C)[C@]1(C)CC2 | -33.3% (active)
3 | CC1=C(/C=C/C(C)=C/C=C/C(C)=C/C=N/NC(=S)NC(=S)N/N=C/C=C(C)/C=C/C=C(C)/C=C/C2=C(C)CCCC2(C)C)C(C)(C)CCC1 | 11.7% (inactive) and -28.1% (active)
4 | O=C(CCl)Nc1ccc2c(c1)C(=O)c1ccccc1C2=O | 12.7% (inactive)
5 | NC1=NC(SCc2ccccc2CCl)c2ncn(Cc3ccccc3CCl)c2N1 (stereo unspecified) | -25.5% (active)
6 | CC(C)C(=O)Nc1ccc([N+](=O)[O-])c(C(F)(F)F)c1 | 91.1% (inactive) and 98.3% (inactive)
7 | COc1ccc2[nH]c(O)c(C(=Nc3ccc(N(C)C(=O)CN4CCN(C)CC4)cc3)c3ccccc3)c2c1 | -14.9% (active)
8 | NC(=O)c1c(NC(=S)Nc2ccc(OC(F)(F)F)cc2)sc2c1CCC1(C2)OCCO1 | 94.2% (inactive)
9 | CC(=O)c1ccc(NCC(=O)Nc2ccccn2)cc1 | 109% (inactive)
10 | COc1ccc(NC(=O)c2cc(OC)c(OC)c(OC)c2)cc1O | 32.5% (inactive)
11 | CC(C)(C)c1ccc(Cn2cc(CSc3nc4ccccc4s3)nn2)cc1 | 93.7% (inactive)
12 | COc1cccc(NC(=O)c2cccc(-c3cc(=O)c4c(OC)c(OC)c(OC)cc4o3)c2)c1 | 68.7% (inactive)
13 | N#Cc1cccc(NC(=O)c2oc3ccccc3c2-c2cnn(-c3ccccc3)c2)c1 | -22.2% [50 µM] (active)
14 | Cc1ccc(S(=O)(=O)NCCCNc2nccc(-c3c(-c4cccc(F)c4)nc4occn34)n2)cc1 | 44.8% (inactive)
15 | COc1ccc(/C=C/C(=O)c2ccc(OC)c(OC)c2)cc1O | 81.5% (inactive)
16 | CC(=O)Nc1ccc(S(=O)(=O)N2C(=O)CCC2C(=O)Nc2ccccc2)cc1 (stereo unspecified) | 25.1% (inactive)
17 | CCCCNC(=O)Oc1ccc(/C(=C(\C)c2ccc(Cl)cc2)c2ccc(OCCN(CC)CC)cc2)cc1 | 69.8% (inactive)
18 | CC#Cc1nc2ccccc2c(=O)[nH]1 | 11.4% (inactive)
19 | N#CC(C#N)=NO | 104% (inactive)
20 | c1cnc2[nH]cc(-c3csc(-c4cn(CCCN5CCOCC5)c5ccccc45)n3)c2c1 | 35.8% (inactive)
21 | CCCCN[C@H]1CC[C@@]2(C)[C@@H](CC[C@@]3(C)[C@H]2[C@H](O)C[C@H]2/C(=C(\CCC=C(C)C)C(=O)OC)[C@@H](OC(C)=O)C[C@@]23C)[C@@H]1C | 0.474% (active)
22 | NC(=O)c1cc(Cl)ccc1NC(=O)c1ccccc1-c1ccccc1 | 1.29% (active)
23 | C[N+]1(CCCCC[N+]2(C)CCCC2)CCCC1 | 110% (inactive)
24 | C#CC[C@@H]1C[C@]2(C)[C@H]3CC[C@@H]4[C@H]5C(C(=C)C)CC[C@]5(C(=O)NCCCN5CCN(CCCN)CC5)CC[C@@]4(C)[C@]3(C)CC[C@H]2C(C)(C)[C@H]1OC(C)=O (stereo partly specified) | -51.6% (active)
25 | N#CC1=C(N)Oc2c(sc3c(Br)cccc23)C1c1ccc(Cl)cc1 (stereo unspecified) | -7.34% (active)
26 | C#CCC(C(=O)OCC)C(=O)OCC | 101% (inactive)
